An excerpt weighted towards active compounds, which were near 1.2% of everything screened.
rTrxR1 inhibitor: rat TrxR1 inhibition. AID 588453. O89049. actives 1% (n = 390,000). recombinant rTrxR1, NADPH fluorescence consumption, selenite substrate. Potency, µM (highest dose often 114 µM), most hits filed as inhibitors; further: nearly all actives have a fitted effect of over 65% in size
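Rat TrxR1 (90 nM in the dispensed reagent) was pre-reduced with 400 uM NADPH for 5 min at room temperature, then incubated with compound for 15 min. After 400 uM selenite was added, NADPH fluorescence (Ex 340/Em 450 nm) was followed for 8 min.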
IDH1 R132H inh: inhibitors of human mutant IDH1 R132H; IDH1-R132H enzyme, NADPH consumption, diaphorase/resazurin fluorescence; Potency, µM (doses to about 76.6 µM), usual class: inhibitors; actives 0.093% (n = 390,000); further: nearly all actives have a fitted effect of over 65% in size
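IDH1-R132H (0.5 ug/mL) preincubated 30 min with compound, then NADPH (0.016 mM) and alpha-KG (2 mM) added; 80 min at RT, pH 7.5. Remaining NADPH coupled via diaphorase/resazurin to fluorescence (540/590 nm); concentration-response curves normalized to no-enzyme control.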
GLS inhibitor: blocks human kidney-isoform glutaminase activity; GLS enzymatic activity, qHTS titration; Potency, µM (doses to about 45.5 µM), usual class: inhibitors; actives 0.21% (n = 410,000); AID 624170
Target sequence (O94925 whole entry, looked up, canonical isoform): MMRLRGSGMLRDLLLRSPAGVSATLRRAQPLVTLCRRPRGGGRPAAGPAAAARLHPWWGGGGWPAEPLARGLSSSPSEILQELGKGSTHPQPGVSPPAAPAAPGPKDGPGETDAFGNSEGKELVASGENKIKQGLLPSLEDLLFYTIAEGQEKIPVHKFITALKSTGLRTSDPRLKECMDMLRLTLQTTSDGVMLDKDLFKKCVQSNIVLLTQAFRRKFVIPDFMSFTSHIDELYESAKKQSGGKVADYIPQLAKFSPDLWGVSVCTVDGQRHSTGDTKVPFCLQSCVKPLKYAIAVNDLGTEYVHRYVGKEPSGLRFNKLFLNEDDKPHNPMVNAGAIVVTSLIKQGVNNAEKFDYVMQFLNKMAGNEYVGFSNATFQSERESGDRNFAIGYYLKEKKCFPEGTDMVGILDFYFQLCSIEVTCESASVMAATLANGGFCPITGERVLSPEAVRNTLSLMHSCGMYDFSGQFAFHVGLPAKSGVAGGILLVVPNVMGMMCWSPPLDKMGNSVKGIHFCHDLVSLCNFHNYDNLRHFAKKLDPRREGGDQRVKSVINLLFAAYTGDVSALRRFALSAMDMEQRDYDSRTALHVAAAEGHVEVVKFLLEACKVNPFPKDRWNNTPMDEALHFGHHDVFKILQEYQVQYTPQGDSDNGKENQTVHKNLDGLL
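Coupled fluorescence readout: glutamate oxidase/HRP/Amplex Red detect glutamate formed by hKGA from L-glutamine (1 mM solution added). Buffer 45 mM KH2PO4 pH 8.2, 0.02% Tween-20; reads at t0 and 30 min RT.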
TrxR1 substrate: is turned over as a substrate by rat TrxR1. actives 0.01% (n = 390,000). purified TrxR1 substrate turnover, NADPH consumption readout. O89049. Potency, µM (series often up to 114 µM); further: nearly all actives have a fitted effect of over 50% in size
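Rat TrxR1, dispensed at 90 nM, was prereduced with 400 uM NADPH (final) for 5 min at ~22 deg C, then incubated with compound 15 min before 400 uM selenite. A first-read NADPH fluorescence drop versus no-compound background flagged substrates.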
Numbers stand for hits; . = inactive; ? = inconclusive; / = not tested or not shown; ! = repeats disagree; [ ] = dose if it differs, or a comment. The call rests on the fitted dose curve; in most records, active means well fitted curve in the direction sought with a large enough effect; inconclusive means small, poorly fitted or top-dose-only effect, or another doubt; inactive means no such curve, though single readings can be large; an effect the other way counts as inactive or inconclusive.

SMILES	rTrxR1 inhibitor	IDH1 R132H inh	GLS inhibitor	TrxR1 substrate
Cc1ccc(Cl)cc1N1CCN(C(=O)c2cn(CC(C)C)c(=O)c3c2c2ccccc2n3C)CC1	.	.	.	.
O=C(O)COc1ccc(Cl)cc1Cl	.	.	.	.
O=C1NC(=O)N(c2ccccc2)C(=O)/C1=C\c1ccccc1[N+](=O)[O-]	?	.	.	.
C=CCN1C(=O)NC(=O)/C(=C/c2cc3c4c(c2)CCCN4CCC3)C1=O	45µM	.	.	.
O=C1NC(=O)N(CCC2=CCCCC2)C(=O)/C1=C\c1cccs1	7.1µM	.	.	.
O=C(Nc1nccs1)C(Cl)(Cl)Cl	.	.	.	.
Cc1cccc(NC(=O)CSc2ccc(-c3ccco3)nn2)c1	?	.	.	.
O=C1NC(=O)N(Cc2ccco2)C(=O)/C1=C\c1cccn1CCOc1ccc(Cl)cc1	22µM	.	.	.
CC1(C)CC/C(=C\c2ccc(Cl)cc2)C1(O)Cn1cncn1 (centres undefined)	/	/	.	/
COc1cccc(N2C(=O)/C(=C/c3ccc(C)o3)C(=O)NC2=S)c1	25µM	.	?	.
COc1ccc(CCNC(=O)c2cnc3sc(N4CCCCCC4)nn3c2=O)cc1	.	.	.	.
CC(C)CC1C(=O)N2CCC[C@H]2[C@]2(O)O[C@](NC(=O)[C@@H]3C=C4c5cccc6[nH]c(Br)c(c56)C[C@H]4N(C)C3)(C(C)C)C(=O)N12 (some centres undefined)	.	/	/	.
O=C1NC(=S)NC(=O)C1=Cc1ccc2c(c1)CCN2CCCCl	28µM	.	10µM	.
C/C(=N\NC(=O)c1ccccc1)c1c(O)n(Cc2ccccc2)c(=O)[nH]c1=O	.	.	.	.
COC(/C(C)=C/C=C/C(C)=C/c1coc(C)n1)C(C)C1CC(O)C2(C)OC2C=CC(C)C2CC(CC(=O)O2)CC2OC2C(=O)O1 (centres undefined)	10µM	.	.	.
O=C(CCl)Nc1nccs1	13µM	.	.	.
O=C1NC(=O)N(c2ccccc2F)C(=O)/C1=C/c1ccc(Sc2nc3ccccc3[nH]2)o1	?	?	?	.
Cn1c(O)c(/C=C2\C=c3ccccc3=NC2=O)c(=O)n(C)c1=O	35µM	.	.	.
COc1ccc(N2C(=O)NC(=O)/C(=C/c3ccc([N+](=O)[O-])s3)C2=O)cc1	40µM	.	.	.
Cc1cc(=O)oc2c3c(cc(OCC(=O)N4CCC[C@H]4C(=O)O)c12)OC(C)(C)CC3	?	.	.	.
CCN(CC)c1ccc(CC2C(=O)N(C)C(=O)N(C)C2=O)cc1	32µM	.	.	.
Cc1cc(/C=C2\C(=O)NC(=O)N(c3ccc(Br)cc3)C2=O)c(C)n1-c1cc(C(=O)O)cc(C(=O)O)c1	.	.	10µM	.[2.29 µM]
Cc1ccc(/C=C2\C(=O)NC(=O)N(CC3CCCO3)C2=O)s1 (centres undefined)	40µM	.	.	.
O=C1NC(=O)N(Cc2ccco2)C(=O)/C1=C/c1ccc(-c2cccc([N+](=O)[O-])c2)o1	40µM	.	.	.
C/C(=N\Nc1cccc2ccccc12)c1c(O)n(Cc2ccccc2)c(=O)[nH]c1=O	45µM	.	.	.
SMILES	rTrxR1 inhibitor	IDH1 R132H inh	GLS inhibitor	TrxR1 substrate
C=CCN1C(=O)NC(=O)/C(=C\c2ccc(-c3ccccc3[N+](=O)[O-])o2)C1=O	.	.	18µM	.
Cc1ccc(/C=C2\C(=O)NC(=S)N(c3ccc(F)cc3)C2=O)s1	10µM	.	.	.
CCn1nc(/C=C/c2ccccc2)nc2c(=O)n(C)c(=O)nc1-2	?	.	.	16µM
O=C1C(Cl)=CC(=Nc2ccc(O)cc2)C=C1Cl	1.6µM	.	.	.
CN(C)C1C(=O)C(C(N)=O)C(=O)C2(O)C(=O)C3C(=O)c4c(O)cccc4C(C)(O)C3C(O)C12 (centres undefined)	/	/	6.3µM	/
CCCCCC(O)C1C(=O)OC(C)C(O)\C=C/C=C\C=C/C=C\C=C(\C)C(O)C(O)C(O)CC(O)CC(O)CC(O)CC(O)CC1O (centres undefined)	/	/	28µM!	/
CCOC(=O)N1CC(C)N(/[N+]([O-])=N/Oc2ccc([N+](=O)[O-])cc2[N+](=O)[O-])CC1C (centres undefined)	11µM	/	/	.
CCOc1cccc(N2C(=O)/C(=C/c3ccco3)C(=O)NC2=S)c1	?	.	?	.
CCCCCc1cc(O)c2c(c1)OC(C)(C)C1CC=C(C)CC21 (centres undefined)	/	/	.	/
CCC(=O)O[C@@](Cc1ccccc1)(c1ccccc1)[C@H](C)CN(C)C	/	/	.	/
O=C1NC(=O)N(c2cccc(Cl)c2)C(=O)/C1=C\c1ccc(Sc2nc3ccccc3[nH]2)o1	8.9µM	?	.	.
C[C@@H]1CN([C@@H](C)CO)C(=O)CCCn2nncc2CO[C@H]1CN(C)C(=O)Nc1ccc(N2CCCCC2)cc1	/	.	.	/
Cn1c(O)c(C(c2ccccn2)c2c(O)n(C)c(=S)n(C)c2=O)c(=O)n(C)c1=S	.	.	.	.
C=CCN1CC[C@]23c4c5ccc(O)c4O[C@@H]2/C(=N/N=C2\CC[C@@]4(O)C6Cc7ccc(O)c8c7[C@@]4(CCN6CC=C)[C@@H]2O8)CC[C@@]3(O)C1C5	20µM	/	/	.
O=C(CCl)NN=C(c1ccccc1)c1ccccc1	14µM	.	.	.
O=Cc1ccc(O)c(O)c1	.	.	?	.
NC(N)=NCCC[C@H](N)C(=O)O	.	/	/	.
COc1ccccc1N1C(=O)NC(=O)/C(=C/c2ccc3c4c(cccc24)CC3)C1=O	8.9µM	.	.	.
NC(=O)C1=CN(C2OC(COP(=O)(O)OP(=O)(O)OC[C@H]3O[C@@H](n4cnc5c(N)ncnc54)[C@H](OP(=O)(O)O)[C@@H]3O)C(O)C2O)C=CC1 (some centres undefined)	.	/	/	.
CN1C(=O)/C(=C\N2CCc3ccccc32)C(=O)NC1=S	.	.	.	.
CN1C(=O)C(=Cc2cccnc2)C(=O)N(C)C1=O	22µM	.	.	.
C=CCN1C(=O)/C(=C/c2cccs2)C(=O)NC1=S	10µM	.	.	.
COc1ccc(N2C(=O)/C(=C/c3ccc(N(C)C)o3)C(=O)NC2=S)cc1	?	.	.	.
CN1C(=O)/C(=C/c2cccn2-c2ccc3ccccc3c2)C(=O)NC1=S	?	.	.	.
O=C1NC(=S)N(c2ccccc2)C(=O)/C1=C/c1ccco1	20µM	.	?	.
SMILES	rTrxR1 inhibitor	IDH1 R132H inh	GLS inhibitor	TrxR1 substrate
COc1cccc(N2C(=O)NC(=O)/C(=C/c3ccc([N+](=O)[O-])s3)C2=O)c1	?	.	?	.
COc1ccc(N2C(=O)CS(=O)C(c3ccccc3)C2=O)cc1 (centres undefined)	50µM	.	.	.
O=C(CN1CCOCC1)c1ccc(Br)cc1	.	.	.	.
CC(C)(C)NC[C@H](O)c1ccc(O)cc1Cl	/	/	.	/
CC1(O)CCC2C3CCC4=CC(=O)CCC4(C)C3(F)C(O)CC21C (centres undefined)	/	/	.	/
COc1ccc(CN2C(=O)NC(=O)/C(=C\c3ccco3)C2=O)cc1	?	.	.	.
Cn1c(C(=O)NCCOc2ccccc2Cl)cc(=O)n(C)c1=O	.	.	.	.
COc1ccc(N2C(=O)NC(=O)/C(=C\c3ccc([N+](=O)[O-])s3)C2=O)cc1	25µM	.	13µM	.
C[C@@H]1CN([C@@H](C)CO)C(=O)CCCn2nncc2CO[C@@H]1CN(C)C(=O)Nc1ccc(N2CCCCC2)cc1	/	.	.	/
CCOc1ccc(N2C(=O)NC(=O)/C(=C\c3cc(OC)c(OC)cc3[N+](=O)[O-])C2=O)cc1	11µM	.	.	.
Cc1ccc(NC(=O)Nc2cc3c(cc2N2CCCCC2)n(C)c(=O)n3C)cc1Cl	.	28µM	.	.
CC[C@H](O)C(C[C@H](C)N(C)C)(c1ccccc1)c1ccccc1	/	/	.	/
C=CCN1C(=O)/C(=C/c2ccc(N3CCOCC3)o2)C(=O)NC1=S	?	.	.	.

High-throughput results: PubChem, National Center for Advancing Translational Sciences (NCATS)
